# High-throughput results: PubChem BioAssay, National Center for Advancing Translational Sciences (NCATS)
# Most compounds without a hit are left out; they make up all but 8.7% or so of the library.
# G9a block = blocks human histone lysine methyltransferase G9a; G9a H3K9 monomethylation, AlphaScreen, 2 h; Potency, µM (doses to about 102 µM), for inactives: top-dose activity, negative = inhibition, usual class: inhibitors; 350,000 compounds, 8.8% hits; Q96KQ7; note: % is set by controls: 0 for no effect and ±100 for the full control effect; nearly all actives have a fitted effect of over 75% in size
# Target sequence (Q96KQ7 913-1193 limits assumed): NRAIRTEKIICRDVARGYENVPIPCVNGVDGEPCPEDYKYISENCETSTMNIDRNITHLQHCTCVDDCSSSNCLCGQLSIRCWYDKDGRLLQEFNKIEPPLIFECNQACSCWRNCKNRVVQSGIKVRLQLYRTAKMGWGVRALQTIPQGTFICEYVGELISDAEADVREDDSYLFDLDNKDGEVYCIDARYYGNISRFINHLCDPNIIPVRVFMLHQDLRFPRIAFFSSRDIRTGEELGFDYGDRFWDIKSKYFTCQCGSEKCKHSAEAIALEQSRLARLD
#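 AlphaScreen detection with an anti-monomethyl H3K9 antibody quantified product after a 2 h room-temperature reaction containing 500 nM biotinylated H3K9 peptide, 20 µM SAM and 20 nM enzyme, which had been preincubated 15 min with compound.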
# BAZ2B inh = blocks human BAZ2B | Potency, µM (highest dose often 114 µM), inactives show at the highest dose activity change, negative = inhibition, most hits filed as inhibitors | 360,000 compounds, 4.4% hits | Q9UIF8 | AlphaScreen BAZ2B-H3K14Ac peptide displacement; note: % is set by controls: 0 for no effect and ±100 for the full control effect; nearly all actives have a fitted effect of over 60% in size
#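 AlphaScreen displacement of biotin-H3(5-23)K14Ac peptide (50 nM final) from BAZ2B (50 nM final) in PBS pH 7.4, 0.01% Tween-20; complex preformed 30 min RT, then compounds (top 110 uM) 30 min RT, beads 20 min dark.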
# 12-LOX inh = ALOX12 (human) lipoxygenase inhibition; 580,000 compounds, 1.1% hits; Potency, µM (top dose mostly 108 µM), inactives show at the top dose activity change, negative = inhibition, most hits filed as inhibitors; P18054; purified 12hLO, xylenol orange hydroperoxide absorbance; note: % is set by controls: 0 for no effect and ±100 for the full control effect
#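 Purified human 12hLO at 150 nM in 25 mM Hepes, 0.01% Triton X-100, pH 7.0, preincubated 15 min at room temperature with compound. Reaction started with 40 uM arachidonic acid, 30 min at room temperature. Hydroperoxide measured by Fe-xylenol orange, 573/405 nm absorbance ratio.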
# HP1b binding inh = inhibitors of HP1-beta chromodomain binding to methylated histone tails; AlphaScreen HP1-beta / biotin-H3K9me3 peptide binding; 390,000 compounds, 0.56% hits; P83916; AID 540317; Potency, µM (series often up to 114 µM), without a hit: at the top dose activity change, negative = inhibition, hits mostly inhibitors; note: nearly all actives have a fitted effect of over 70% in size
# Target sequence (P83916 whole entry, looked up): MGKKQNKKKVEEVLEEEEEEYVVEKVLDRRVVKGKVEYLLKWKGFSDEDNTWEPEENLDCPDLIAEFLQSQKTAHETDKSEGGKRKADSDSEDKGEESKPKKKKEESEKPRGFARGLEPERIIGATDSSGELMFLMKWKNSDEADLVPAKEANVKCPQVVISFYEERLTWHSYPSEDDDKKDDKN
#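 Compound inhibition of the preformed complex between 50 nM HP1-beta and 50 nM biotinylated H3K9me3 peptide was read by AlphaScreen. Buffer was PBS pH 7.4 with 0.01% Tween-20. Incubations ran 30 min at room temperature, with 10 ug/mL donor/acceptor beads.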
# JMJD2A Tudor = inhibitors of human JMJD2A Tudor domain | AlphaScreen JMJD2A-Tudor / H3K4me3 peptide binding | Potency, µM (series often up to 114 µM), without a hit: at the highest dose activity change, negative = inhibition, actives largely listed as inhibitors | 390,000 compounds, 4.4% hits | O75164; note: % is set by controls: 0 for no effect and ±100 for the full control effect; nearly all actives have a fitted effect of over 50% in size
# Sfp PPTase inh = blocks B. subtilis Sfp PPTase activity; Biochemical Sfp PPTase activity, qHTS; Potency, µM, without a hit: largest response in the series, negative = inhibition, actives largely listed as inhibitors; 310,000 compounds, 3.5% hits; AID 1490;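 note: the enzyme is Sfp with the accession as filed and its product quenches rhodamine fluorescence; 0% = enzyme reaction without inhibitor and -100% = no enzyme wells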
#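 Step 1, compound plus 15 nM Sfp-PPTase, 15 min, room temperature. Step 2, add rhodamine-CoA (5 uM) and BHQ-2-YbbR (12.5 uM). Step 3, read 525/598 nm fluorescence at 0 and 30 min.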
# * = called active by the depositor; ? = inconclusive; . = no result shown; [ ] = remark or other dose. Calls come from the whole dose curve; as a rule, active = well fitted curve in the direction sought with a large enough effect; inconclusive = small, poorly fitted or top-dose-only effect, or another doubt; inactive = no such curve, though single readings can be large; an effect the other way counts as inactive or inconclusive. Potency is the fitted concentration of half-maximal effect.
SMILES,G9a block,BAZ2B inh,12-LOX inh,HP1b binding inh,JMJD2A Tudor,Sfp PPTase inh
CCOC(=O)C1CCN(C(=O)C2CCCN(c3cnn(C)c(=O)c3)C2)CC1 (stereo not drawn),.,.,9%,.,.,.
CC(C)c1cc(C(=O)N2CC[C@@](O)(C3CCOCC3)[C@H](C)C2)cs1,.,.,-6%,.,.,.
CN(C)c1ccc(NC(=O)CSc2nc3ccccc3c(=O)n2C2CCCCC2)cc1,7.9µM*,10µM*,-16%,?,7.9µM*,21%
CC(=O)c1ccc(S(=O)c2ccccc2)cc1 (stereo not drawn),25%[59 µM],-1%,0%,13%,4%,-1%
Cc1cc(C)cc(OCCN(C)C(=O)Cc2c[nH]c3ccccc23)c1,.,.,3%,.,.,.
C/C(=N\NC(=S)Nc1cccc(C)c1)c1cc2ccccc2o1,35µM*,?,35µM*,?,25µM*,-17%
O=C(Cn1cc(COc2cc(F)cc(F)c2)nn1)c1ccc(O)cc1,.,.,?,31%,-17%,.
NC(=O)COc1ccc2oc(-c3ccccc3)cc(=O)c2c1,50µM*,.,4%,7%,-3%,19%
Cc1ccc2c(c1)-c1onc(C(=O)Nc3cc(-c4cccc(F)c4)no3)c1CO2,.,.,1%,.,.,.
O=C(CCCCCNc1nc(=S)[nH]c2ccccc12)N1CCN(c2ccccn2)CC1,?,-36%,0%,.,.,-7%
COc1ccccc1N1CCN(CCCC(=O)c2ccc(F)cc2)CC1,0%,1%,-22%,24%,-17%,19%
Cc1c(-c2ccccc2)nn2c1NC(=O)CC2C(=O)Nc1ccc2c(c1)OCO2 (stereo not drawn),.,.,-25%,.,.,.
CCOc1ccccc1N1CCN(C(=O)[C@H]2CCC[C@H]2NC(=O)c2ccncc2)CC1,.,.,53%,.,.,.
COc1ccc(N=C2S/C(=C\c3cc(C)n(C)c3C)C(=O)N2CC(C)C)cc1,-12%[12.7 µM],?,0%,?,40µM*,-9%
COc1cc2c3c(c1)/C(=C1/SC(NC(C)=O)=NC1=O)C(=O)N3C(C)(C)C=C2C,?,20µM*,?,?,?,35µM*
Cn1c(Cc2cccc3ccccc23)nnc1SCc1ccc([N+](=O)[O-])cc1,10µM*,-39%,?,-8%,?,-4%
CC(=O)N(C)Cc1ccc(C(=O)CCl)cc1,?,-9%,-21%,?,7%,79µM*
CC(C)(C)NC(=O)NC(=O)CSc1nnc(-c2c[nH]c3ccccc23)o1,.,.,-23%,.,.,.
O=C(CCc1ncc(-c2ccccc2Cl)o1)Nc1nccs1,.,.,16%,.,.,.
COc1ccc(CCNCc2csc3nc4ccccc4n23)cc1OC,50µM*,?,?,10%,89µM*,5%
CCc1nc(NCc2ccc3c(c2)OCO3)c2oc3ccccc3c2n1,.,-5%,?,5%,-34%,-32%
Cc1ccc2c(c1C)-c1c(ccc(C)c1C)C(=O)C2=O,.,.,?,16µM*,50µM*,.
CCOC(=O)c1c(NC(=O)Cc2ccccc2)sc2c1CCN(CC)C2,.,-7%,11%[57.4 µM],13%,-23%,5%
CCC1=C(C(=O)OC)C(c2ccccc2)N2C(CC(=O)NCC3CCCO3)=CSC2=N1 (stereo not drawn),.,.,57%,.,.,.
O=C(O)CNS(=O)(=O)c1ccc2c(c1)CCCC2,-32%,-18%,-3%,22%,-15%,14%
SMILES,G9a block,BAZ2B inh,12-LOX inh,HP1b binding inh,JMJD2A Tudor,Sfp PPTase inh
O=C(C1CCCN(Cc2cc(Br)ccc2O)C1)N1CCCCC1 (stereo not drawn),25µM*,50µM*,-9%,-7%,7.9µM*,-15%
COc1ccc(CN2C(=O)CO[C@H]3CN(Cc4c[nH]c5ccccc45)C[C@H]32)cc1,.,.,40µM*,.,.,.
COCCOC1CCN(C(=O)c2cc(F)ccc2F)CC1,.,.,19%,.,.,.
Cc1ccc2nc(-c3ccncc3)c(Nc3ccc(C(C)C)cc3)n2c1,-7%[59 µM],-11%,5%,34%,-16%,.
COc1cc(/C=N/NC(=O)CCN2CCCCC2)ccc1O,?,-3%,-11%,28%,-3%[11.4 µM],-3%
c1ccc(Sc2cccc3ccccc23)c(CNC2=NCCN2)c1,16µM*,?,?,-21%,32µM*,-20%
O=C(Nc1nccs1)C1=Cc2cc(Cl)ccc2OC=C1,.,.,3%,.,.,.
O=C1NC(=NC2CCCC2)C2(CCCN(CC3CC3)C2)N1c1cccnc1 (stereo not drawn),.,.,12%[6.33 µM],.,.,.
O=C(c1ccc(F)cc1)N1CCN(c2ccc([N+](=O)[O-])c(N3CCCCC3)c2)CC1,28µM*,?,-9%,-16%,?,1%
CCn1nc(C(=O)Nc2ccc(OC)c(OC(F)F)c2)c2ccccc2c1=O,.,.,14%,.,.,.
COC(=O)c1cccc(NC(=O)CN(C)Cc2nc3ccccc3c(=O)[nH]2)c1,.,.,9%,.,.,.
CSc1nsc(SCC(=O)Nc2ccc(O)c(C(=O)O)c2)n1,40µM*,-14%,40µM*,27%,-13%,-28%
O=C1c2cnc(-c3ccccc3)nc2OCCN1Cc1ccc(F)cc1F,.,.,-22%[176 µM],.,.,.
COc1cccc(CN2CCOC[C@H](Oc3ccc(C(F)(F)F)cc3)C2)c1,.,.,19%[176 µM],.,.,.
CN(C(=O)Cn1nc(-c2ccc(Cl)cc2)ccc1=O)C1CCS(=O)(=O)C1 (stereo not drawn),.,.,35%,.,.,.
Oc1c(C=Nc2ccccc2)sc2ccccc12,-6%,-11%,?,-6%,-30%,20%
Cc1ccc(S(=O)(=O)NCCc2ccc(S(N)(=O)=O)cc2)cc1,14µM*,2%,?,54%,21%,5%
COC(=O)c1ccc(CSc2nc3c(cnn3-c3ccc(C)c(C)c3)c(=O)[nH]2)o1,-6%[59 µM],-1%,0%,-2%,50µM*,9%
CN1CCN(NC(=O)CN2C(=O)/C(=C/c3ccccc3F)SC2=S)CC1,50µM*,?,-7%,.,.,-28%
Cc1ccc(NC(=S)N/N=C2/CCCCc3ccccc32)cc1,?,?,32µM*,-20%,?,6%
CC(/C=N/N1CCN(c2ccc(C)cc2)CC1)=C\c1ccccc1,2%[59 µM],-10%,0%,1%,-25%,14%
